From PubChem BioAssay AID1159580 (chemical genetic matrix, 2015)
Out of some 5,500 compounds screened, about 2,000 (36%) were called active. Not shown: some 18% with an inconclusive outcome. Rule as the data show it: active = normalized growth mostly below about 0.91 (no sharp cut-off); inconclusive = no clear call, values can overlap the other calls; inactive = mostly above about 0.92. Some of the results follow.

Assay: chemical genetic growth profiling, strain panel (AID 1159580);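 also: tested at 20 µM; growth read once vehicle control cultures reached saturation at 30 °C; 1 = growth at the plate median or of vehicle wells; lower values mean less growth of the strain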
Conditions: growth OD

Measured: normalized growth

COc1cc([C@@H]2c3cc4c(cc3C(O[C@@H]3O[C@@H]5CO[C@@H](c6cccs6)OC5[C@H](O)[C@H]3O)C3COC(=O)[C@@H]32)OCO4)cc(OC)c1O (stereo not given in full)
inactive: S. cerevisiae deletion strains, locus YJR066W, strain TOR1, stronger effect = lower value 0.99 | S. cerevisiae deletion strains, locus YKL009W, strain mrt4, stronger effect = lower value 1.03 | S. cerevisiae deletion strains, locus YKL068W, stronger effect = lower value 1.01 | S. cerevisiae deletion strains, locus YKL085W, strain MDH1 (second series), stronger effect = lower value 1 | S. cerevisiae deletion strains, locus YKL085W, strain MDH1, stronger effect = lower value 1 | S. cerevisiae deletion strains, locus YKL160W, strain elf1, stronger effect = lower value 1.05 | S. cerevisiae deletion strains, locus YKL190W, strain CNB1, stronger effect = lower value 0.997 | S. cerevisiae deletion strains, locus YKR001C, strain vps1, stronger effect = lower value 1.02 | S. cerevisiae deletion strains, locus YKR026C, strain gcn3, stronger effect = lower value 0.986 | S. cerevisiae deletion strains, locus YKR091W, strain srl3, stronger effect = lower value 0.998 | S. cerevisiae deletion strains, locus YLL001W, strain dnm1, stronger effect = lower value 1.05 | S. cerevisiae deletion strains, locus YLL026W, stronger effect = lower value 0.984 | S. cerevisiae deletion strains, locus YLL041C, strain sdh2, stronger effect = lower value 0.967 | S. cerevisiae deletion strains, locus YLR027C, strain aat2, stronger effect = lower value 0.985 | S. cerevisiae deletion strains, locus YLR039C, strain RIC1, stronger effect = lower value 1.01 | S. cerevisiae deletion strains, locus YLR058C, strain SHM2, stronger effect = lower value 1 | S. cerevisiae deletion strains, locus YLR102C, strain apc9, stronger effect = lower value 1.02 | S. cerevisiae deletion strains, locus YLR113W, strain HOG1, stronger effect = lower value 1.01 | S. cerevisiae deletion strains, locus YLR221C, strain rsa3, stronger effect = lower value 1.03 | S. cerevisiae deletion strains, locus YLR258W, strain gsy2, stronger effect = lower value 1 | S. cerevisiae deletion strains, locus YLR262C, strain YPT6 (second series), stronger effect = lower value 1 | S. cerevisiae deletion strains, locus YLR262C, strain YPT6, stronger effect = lower value 0.964 | S. cerevisiae deletion strains, locus YLR268W, strain sec22, stronger effect = lower value 1.02 | S. cerevisiae deletion strains, locus YLR320W, strain mms22, stronger effect = lower value 1.01 | S. cerevisiae deletion strains, locus YLR330W, strain CHS5, stronger effect = lower value 0.999 | S. cerevisiae deletion strains, locus YLR342W, strain FKS1 (second series), stronger effect = lower value 1.01 | S. cerevisiae deletion strains, locus YLR342W, strain FKS1, stronger effect = lower value 0.99 | S. cerevisiae deletion strains, locus YLR357W, strain rsc2, stronger effect = lower value 0.98 | S. cerevisiae deletion strains, locus YLR370C, strain arc18, stronger effect = lower value 0.986 | S. cerevisiae deletion strains, locus YLR371W, strain rom2, stronger effect = lower value 1.01 | S. cerevisiae deletion strains, locus YLR384C, strain iki3, stronger effect = lower value 0.97 | S. cerevisiae deletion strains, locus YLR418C, strain cdc73, stronger effect = lower value 1.02 | S. cerevisiae deletion strains, locus YML016C, strain PPZ1, stronger effect = lower value 1 | S. cerevisiae deletion strains, locus YML032C, strain rad52, stronger effect = lower value 0.917 | S. cerevisiae deletion strains, locus YML120C, strain ndi1, stronger effect = lower value 1.02 | S. cerevisiae deletion strains, locus YML124C, strain tub3, stronger effect = lower value 1.01 | S. cerevisiae deletion strains, locus YMR058W, strain fet3, stronger effect = lower value 0.993 | S. cerevisiae deletion strains, locus YMR078C, strain ctf18, stronger effect = lower value 1.01 | S. cerevisiae deletion strains, locus YMR125W, strain sto1, stronger effect = lower value 1.01 | S. cerevisiae deletion strains, locus YMR129W, stronger effect = lower value 0.983 | S. cerevisiae deletion strains, locus YMR205C, strain PFK2, stronger effect = lower value 1.02 | S. cerevisiae deletion strains, locus YMR223W, strain ubp8, stronger effect = lower value 1.02 | S. cerevisiae deletion strains, locus YMR231W, strain pep5, stronger effect = lower value 0.978 | S. cerevisiae deletion strains, locus YMR263W, strain SAP30, stronger effect = lower value 1 | S. cerevisiae deletion strains, locus YMR307W, strain GAS1, stronger effect = lower value 0.933 | S. cerevisiae deletion strains, locus YNL067W, strain RPL9B, stronger effect = lower value 0.998 | S. cerevisiae deletion strains, locus YNL071W, strain lat1, stronger effect = lower value 0.976 | S. cerevisiae deletion strains, locus YNL128W, strain TEP1, stronger effect = lower value 1.02 | S. cerevisiae deletion strains, locus YNL183C, strain NPR1, stronger effect = lower value 0.987 | S. cerevisiae deletion strains, locus YNL209W, strain ssb2, stronger effect = lower value 0.985 | S. cerevisiae deletion strains, locus YNL233W, strain BNI4, stronger effect = lower value 1 | S. cerevisiae deletion strains, locus YNL248C, strain rpa49, stronger effect = lower value 0.999 | S. cerevisiae deletion strains, locus YNL250W, strain rad50, stronger effect = lower value 0.977 | S. cerevisiae deletion strains, locus YNL271C, strain bni1, stronger effect = lower value 1.02 | S. cerevisiae deletion strains, locus YNL298W, strain CLA4, stronger effect = lower value 1.04 | S. cerevisiae deletion strains, locus YNL307C, strain MCK1, stronger effect = lower value 1.03 | S. cerevisiae deletion strains, locus YNL322C, strain KRE1 (second series), stronger effect = lower value 0.994 | S. cerevisiae deletion strains, locus YNR049C, strain mso1, stronger effect = lower value 0.978 | S. cerevisiae deletion strains, locus YNR052C, strain pop2, stronger effect = lower value 1.03 | S. cerevisiae deletion strains, locus YOL006C, strain TOP1, stronger effect = lower value 0.89 | S. cerevisiae deletion strains, locus YOL012C, strain htz1 0.835 | S. cerevisiae deletion strains, locus YOL147C, strain pex11, stronger effect = lower value 1.01 | S. cerevisiae deletion strains, locus YOR001W, strain rrp6, stronger effect = lower value 0.933 | S. cerevisiae deletion strains, locus YOR061W, strain CKA2, stronger effect = lower value 1 | S. cerevisiae deletion strains, locus YOR069W, strain VPS5, stronger effect = lower value 1 | S. cerevisiae deletion strains, locus YOR070C, strain gyp1, stronger effect = lower value 0.991 | S. cerevisiae deletion strains, locus YOR080W, strain dia2, stronger effect = lower value 0.971 | S. cerevisiae deletion strains, locus YOR083W, strain WHI5, stronger effect = lower value 1.05 | S. cerevisiae deletion strains, locus YOR106W, strain vam3, stronger effect = lower value 1.02 | S. cerevisiae deletion strains, locus YOR136W, strain idh2, stronger effect = lower value 1.02 | S. cerevisiae deletion strains, locus YOR144C, strain elg1, stronger effect = lower value 1.01 | S. cerevisiae deletion strains, locus YOR184W, strain ser1, stronger effect = lower value 1.01 | S. cerevisiae deletion strains, locus YOR231W, strain MKK1, stronger effect = lower value 1 | S. cerevisiae deletion strains, locus YOR265W, strain rbl2, stronger effect = lower value 0.985 | S. cerevisiae deletion strains, locus YOR270C, strain vph1, stronger effect = lower value 0.891 | S. cerevisiae deletion strains, locus YOR290C, strain snf2, stronger effect = lower value 0.982 | S. cerevisiae deletion strains, locus YOR316C, strain cot1, stronger effect = lower value 1.03 | S. cerevisiae deletion strains, locus YPL051W, strain arl3, stronger effect = lower value 1.03 | S. cerevisiae deletion strains, locus YPL055C, strain LGE1, stronger effect = lower value 0.996 | S. cerevisiae deletion strains, locus YPL078C, strain atp4, stronger effect = lower value 1.03 | S. cerevisiae deletion strains, locus YPL106C, strain sse1, stronger effect = lower value 1.01 | S. cerevisiae deletion strains, locus YPL240C, strain hsp82, stronger effect = lower value 0.99 | S. cerevisiae deletion strains, locus YPL241C, strain CIN2, stronger effect = lower value 1 | S. cerevisiae deletion strains, locus YPL256C, strain CLN2, stronger effect = lower value 1.03 | S. cerevisiae deletion strains, locus YPR119W, strain clb2, stronger effect = lower value 1.01 | S. cerevisiae deletion strains, locus YPR141C, strain kar3, stronger effect = lower value 1.01 | S. cerevisiae deletion strains, locus YPR163C, strain tif3, stronger effect = lower value 1.03 | S. cerevisiae deletion strains, locus YPR167C, strain met16, stronger effect = lower value 1.02 | S. cerevisiae deletion strains, strain wtn01, stronger effect = lower value 1.03 | S. cerevisiae strains, strain wild type, stronger effect = lower value 1.01
